Only some compounds are listed: those with a hit (about 1.5% of all), similar ones and a draw of the others.
Neddylation inh – inhibitors of cullin neddylation, primary screen, biochemical, TR-FRET, uHTS, NAE and Ubc12; inhibition, % at 25 µM; 360,000 tested, 0.58% active; AID 651699, 2012; in the data active means inhibition above about 36%
NPR2 activator – human GC-B receptor activators, primary screen, HEK293 GC-B cells, cGMP TR-FRET, EC30 CNP; AID 1920062, 2024; 370,000 tested, 0.11% active; activation, % at 10 µM; Atrial natriuretic peptide receptor 2 (Homo sapiens), P20594; 0% at EC30 CNP, 100% saturating CNP;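 active means activation at 10 µM reaching about 35% in either raw or pattern-adjusted values, limit read from the data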
NPR1 activator – GC-A stimulated cGMP production enhancers – HEK293 GC-A cells, cGMP TR-FRET, EC30 ANP, primary screen; Atrial natriuretic peptide receptor 1 (Homo sapiens), P16066; 0% at EC30 ANP, 100% saturating ANP; activation, % at 10 µM; 370,000 tested, 0.14% active; AID 1671463, 2021; in the data active means activation above about 40%
Target sequence (P16066 whole entry, looked up): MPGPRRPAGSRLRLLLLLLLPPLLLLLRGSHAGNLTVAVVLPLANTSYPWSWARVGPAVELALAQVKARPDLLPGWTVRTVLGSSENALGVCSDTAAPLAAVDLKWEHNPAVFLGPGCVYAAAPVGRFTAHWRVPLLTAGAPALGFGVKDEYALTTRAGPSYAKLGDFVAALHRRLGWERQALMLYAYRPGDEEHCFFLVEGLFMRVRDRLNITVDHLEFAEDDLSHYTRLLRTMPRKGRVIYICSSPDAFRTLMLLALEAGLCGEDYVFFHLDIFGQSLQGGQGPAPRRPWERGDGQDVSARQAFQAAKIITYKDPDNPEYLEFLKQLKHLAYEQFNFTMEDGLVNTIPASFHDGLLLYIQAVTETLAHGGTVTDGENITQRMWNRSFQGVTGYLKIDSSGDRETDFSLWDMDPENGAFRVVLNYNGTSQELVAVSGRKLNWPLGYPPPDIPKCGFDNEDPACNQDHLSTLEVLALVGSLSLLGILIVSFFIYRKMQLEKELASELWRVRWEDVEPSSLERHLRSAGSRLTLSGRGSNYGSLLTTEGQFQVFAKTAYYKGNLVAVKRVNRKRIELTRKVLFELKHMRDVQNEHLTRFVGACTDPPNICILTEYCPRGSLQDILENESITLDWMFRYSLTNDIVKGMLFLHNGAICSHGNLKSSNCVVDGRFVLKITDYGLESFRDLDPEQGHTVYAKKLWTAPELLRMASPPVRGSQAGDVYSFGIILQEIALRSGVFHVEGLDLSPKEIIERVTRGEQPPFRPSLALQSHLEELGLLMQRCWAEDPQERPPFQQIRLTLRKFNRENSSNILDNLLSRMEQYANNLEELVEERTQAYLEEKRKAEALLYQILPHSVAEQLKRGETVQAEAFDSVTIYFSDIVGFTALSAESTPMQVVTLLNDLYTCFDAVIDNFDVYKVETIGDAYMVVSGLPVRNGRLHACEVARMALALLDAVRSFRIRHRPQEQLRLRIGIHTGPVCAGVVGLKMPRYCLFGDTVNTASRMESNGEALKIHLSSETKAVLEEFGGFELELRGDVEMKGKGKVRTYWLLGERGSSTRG
NadD block – inhibitors of S. aureus NadD, primary screen, biochemical, colorimetric, uHTS. inhibition, % at 20 µM. 360,000 tested, 0.78% active. Nicotinate-nucleotide adenylyltransferase NadD (Staphylococcus aureus N315). purified NadD enzyme, colorimetric absorbance read-out. AID 602399, 2012; in the data active means inhibition above about 26%
Large screens that a line does not name were inactive.

COc1ccc(CCn2c(O)cc3nn(-c4nc5ccccc5s4)c(=O)c-3c2C)cc1	Neddylation inh 75, NadD block 73
O=C(NN=Cc1ccc(O)cc1O)c1ccccc1NS(=O)(=O)c1cccs1	Neddylation inh 43
COc1ccc(-c2cccc(C3CC=CC4C3C(=O)N(Cc3ccccc3)C4c3ccc(OC)c(Cl)c3)c2)cc1 (configuration not stated)	none
Cc1cc(C(=O)N/N=C/c2ccc(O)c(O)c2O)c(C)n1-c1ccccc1	NadD block 33
O=C(Nc1cccc2nsnc12)c1ccc2c(c1)OCCO2	Neddylation inh 46
COc1cc([N+](=O)[O-])ccc1-c1ccc(/C=C2\C(=O)ON=C2c2ccccc2)o1	NadD block 45
COc1ccc(-n2c(-c3ccccc3)cc3c2CCCC3=O)cc1	none
Cc1cccc(C)c1NC(=O)CSc1nc(-c2ccco2)cc(C(F)(F)F)n1	NPR1 activator 57
CC1CC2=C(NC(=S)NC2c2cccc(F)c2)/C(=C/c2cccc(F)c2)C1 (configuration not stated)	none
Cc1ccc(/C=C2\SC(=S)N(CCC(=O)NNC(=O)c3ccccc3O)C2=O)cc1	NadD block 38
COC(=O)N1Cc2ccnnc2CC1c1ccccc1-c1ccc(OC)cc1 (configuration not stated)	none (no result: Neddylation inh, NadD block)
C#CCn1c(=NC(=O)c2cc(Cl)sc2Cl)sc2cc(S(N)(=O)=O)ccc21	none
COc1ccccc1NC(=S)N=Nc1c(O)[nH]c2ccc(Br)cc12	NadD block 30
O=C(O)c1ccc(-n2c(=O)c3ccccc3c3ccccc3c2=O)cc1	none
N=C1/C(=C\c2ccc(-c3cccc(C(=O)O)c3)o2)C(=O)N=C2SC=C(c3ccccc3)N12	NadD block 49
O=C(COC(=O)c1cc([N+](=O)[O-])ccc1NCCO)Nc1cccnc1Cl	NPR2 activator 57, NPR1 activator 56
Cc1nc2ccc(S(=O)(=O)NCC(=O)NCc3ccccc3Cl)cc2s1	none (no result: Neddylation inh, NadD block)
COc1ccc(NC(=O)COc2ccc3c(C)cc(=O)oc3c2)cc1S(=O)(=O)N1CCCCC1	Neddylation inh 43
COC(=O)C1=C(C)N(Cc2cccc(C(F)(F)F)c2)C(=NCc2ccc(OC)cc2)NC1c1cccc(F)c1 (configuration not stated)	none (no result: Neddylation inh, NadD block)
CCOc1ccccc1Nc1nc(-c2sc(C)nc2C)cs1	none
CC(=O)N1CCN(C2c3cccc4cccc(c34)C2NS(=O)(=O)c2ccccc2)CC1 (configuration not stated)	none
Cc1c(N=Cc2cccs2)c(=O)n(-c2ccccc2)n1C	none
Cc1ccc(/C=C2\SC(=S)N(CCC(=O)NNC(=O)c3ccc(O)cc3)C2=O)cc1	NadD block 45
Cc1ccc(NC(=O)Cn2c(O)c(N=NC(=O)c3cc4ccccc4cc3O)c3ccccc32)cc1	NadD block 46
O=C(NCc1ccccc1)[C@@H]1CCCN1C(=O)[C@H]1CCCN1C(=O)c1ccccc1F	none (no result: Neddylation inh, NadD block)
NC(=O)[C@H](Cc1cc2ccccc2s1)NC(=O)[C@@H]1CC2(CC(c3cccc(NC(=O)[C@@H]4CCC(=O)N4)c3)=NO2)CN1C(=O)/C=C/Sc1ccccc1 (some centres not stated)	none
CCOC(=O)CC[C@H]1CC[C@]2(CCCN(C(=O)c3ccc4ccccc4n3)C2)O1	none (no result: Neddylation inh, NadD block)
CC1CCN(Cc2c(C(=O)N/N=C/c3cc(Cl)ccc3O)nnn2-c2nonc2N)CC1	NadD block 30
COc1cc(/C=C2/CC/C(=C/c3ccc(O)c(OC)c3)C2=O)ccc1O	none
CCS(=O)(=O)c1ncc(Cl)c(C(=O)Nc2ccc(S(=O)(=O)N(C)c3ccccc3)cc2)n1	NPR2 activator 41, NPR1 activator 62
COC(=O)[C@H](CC(C)C)N(CCc1cn(Cc2ccc(C)cc2)nn1)S(=O)(=O)c1ccc(F)cc1Br	none (no result: Neddylation inh, NadD block)
O=C(O)c1ccc(-n2cccc2/C=N\NC(=O)c2cc3cc(Br)ccc3o2)cc1	Neddylation inh 47
CCC(C)Nc1nc(Cl)nc(N(C#N)CN2C(=O)c3ccccc3S2(=O)=O)n1 (configuration not stated)	none
O=C(Cn1c(=O)[nH]c2ccccc2c1=O)N1CCN(c2cccc(Cl)c2)CC1	none
c1cc2c3c(cccc3c1)NC1(CCCCCC1)N2	none
COc1ccc(C(=O)C[n+]2ccc3c(c2)nc(Cc2ccccc2)n3C)cc1	none (no result: Neddylation inh, NadD block)
CN(C)CC1CCC/C(=C\c2ccc(OC(=O)c3ccc(Cl)cc3)cc2)C1=O (configuration not stated)	NPR1 activator 40
NC(=O)c1ccc[n+]([C@H]2O[C@@H](COP(=O)([O-])OP(=O)(O)OC[C@H]3O[C@@H](n4cnc5c(N)ncnc54)[C@H](O)[C@@H]3O)[C@H](O)[C@@H]2O)c1	Neddylation inh 52 (no result: NPR2 activator, NPR1 activator)
Cc1cc(C)cc(OCC(=O)Nc2ccc3c(c2)C(=O)c2ccccc2C3=O)c1	NadD block 31
CCCCOCCCNC(=O)C[C@H]1C[C@@]2(C(=O)OCC)CCCC3=C2N(CCC3)C1=O	none (no result: Neddylation inh, NadD block)
CC1CC(NC(=O)c2c(O)nc3ccccn3c2=O)CC(C)(C)C1 (configuration not stated)	none
COC(=O)/C=C1\SC(=NC(=O)c2ccc(-c3ccccc3)cc2)NC1=O	NadD block 31
CCCOc1ccc(F)cc1-c1cc(C(=O)Nc2ccc(OC)cc2C)[nH]n1	NPR2 activator 62, NPR1 activator 58
COc1ccc([C@H](C#Cc2ccccc2)CC(=O)O)cc1OC1CCCC1	none (no result: Neddylation inh, NadD block)
COc1ccccc1CNC(=O)c1cc(S(=O)(=O)N2CCCC2)cn1C	NPR2 activator 37
N#Cc1c(N)n(Cc2ccccc2)c(=O)c2cc([N+](=O)[O-])ccc12	NPR1 activator 47
COc1ccc(C(=O)NC[C@H]2O[C@@H](n3cnc4c(N)ncnc43)[C@H](O)[C@@H]2O)cc1OC	none
CCOc1ccc(C2=Nc3ccc(Br)cc3C(c3ccc(N4CCOCC4)cc3)=NN2)cc1	none (not shown: Neddylation inh)
O=C(CSc1nc2ccccc2n1CCc1ccccc1)c1ccc(O)c(O)c1	NadD block 36
Cc1ccc(C(=O)Oc2ccc(/C=C3\C(=N)N4N=C(N5CCOCC5)SC4=NC3=O)cc2)cc1	NadD block 40
CC(=O)c1c(C)[nH]c(C(=O)OC(C)C(=O)Nc2ccc(C)c(S(=O)(=O)N3CCOCC3)c2)c1C (configuration not stated)	none
Cn1cc([N+](=O)[O-])c(C(=O)Nc2nc(-c3ccc(Cl)cc3)cs2)n1	NPR1 activator 60
Cc1nc2cc(F)ccc2n1C1CCN(C(=O)c2ccc(F)cc2F)CC1	none
CCn1c(=O)c(C(=O)CN2c3ccccc3CC2C)c(N)n(Cc2ccccc2)c1=O (configuration not stated)	NPR1 activator 41
O=C(Cc1ccc(-n2c(=O)c3ccccc3n(Cc3ccccc3Cl)c2=O)cc1)NCC1CCCO1 (configuration not stated)	NPR2 activator 62, NPR1 activator 53
COP(N)(=O)C(CC(C)C)NC(=O)OCc1ccccc1 (configuration not stated)	none (no result: Neddylation inh, NadD block)
Cc1ccc(-n2nnc3c(=O)oc4ccccc4c32)cc1	NPR2 activator 39
O=C1ON=C(c2ccccc2)/C1=C/c1ccccc1	none
COc1ccccc1Cc1c(-c2ccc(F)cc2)nc2ccc(Br)cn12	none
Cc1ccc2[nH]c(O)c(N=NC(=O)c3ccc(NS(=O)(=O)c4cccs4)cc3)c2c1	NadD block 43
C/C(=N\NC(=O)c1nnn(-c2nonc2N)c1CN1CCc2ccccc21)c1ccccc1O	NadD block 42

Compound activity deposited in PubChem by Sanford-Burnham Center for Chemical Genomics.
